An excerpt weighted towards active compounds, which were near 7.4% of everything screened.
Rab9 prom act: activates the Rab9 promoter; Huh7 Rab9 promoter-luciferase reporter, luminescence, 24 h; Potency, µM (doses to about 9.22 µM), for the others: at the highest dose activation, negative = inhibition, most hits filed as activators; 320,000 tested, 2.8% active; AID 485297; note: % of control where 0% means no effect; nearly all actives have a fitted effect of over 60% in size
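Measured in stably transfected Huh7 cells bearing a Rab9 promoter–luciferase construct: 24 h compound treatment at 37 °C, followed by luminescence detection.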
FLuc counter: inhibits or activates purified firefly luciferase, miR-21 counter-screen | P08659 | purified FLuc, Km substrates, luminescence inhibition | Potency, µM (titrated, usually from 57.5 µM), without a hit: at the highest dose activity change, negative = inhibition, hits mostly inhibitors | 360,000 tested, 6.9% active | AID 588342;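 note: plate controls were vehicle for no effect and reference inhibitor for full effect; nearly all actives have a fitted effect of over 55% in size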
Target sequence (P08659 whole entry, looked up): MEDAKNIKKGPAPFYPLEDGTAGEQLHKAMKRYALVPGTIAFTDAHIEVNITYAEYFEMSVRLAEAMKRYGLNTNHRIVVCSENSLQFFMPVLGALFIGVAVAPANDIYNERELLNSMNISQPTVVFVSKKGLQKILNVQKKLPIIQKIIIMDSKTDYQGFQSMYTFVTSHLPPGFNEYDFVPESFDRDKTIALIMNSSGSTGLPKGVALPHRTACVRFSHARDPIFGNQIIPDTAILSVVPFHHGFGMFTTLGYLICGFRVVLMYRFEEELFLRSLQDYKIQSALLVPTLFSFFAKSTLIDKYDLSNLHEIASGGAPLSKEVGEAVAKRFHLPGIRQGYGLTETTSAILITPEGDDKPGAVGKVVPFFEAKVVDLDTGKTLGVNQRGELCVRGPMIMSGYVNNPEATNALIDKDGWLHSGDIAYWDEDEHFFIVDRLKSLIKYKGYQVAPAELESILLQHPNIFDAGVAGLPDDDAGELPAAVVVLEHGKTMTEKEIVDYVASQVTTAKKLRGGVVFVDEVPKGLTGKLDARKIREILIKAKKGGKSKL
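Biochemical qHTS of compounds, final roughly 60 µM downward over six points, against 10 nM purified firefly luciferase using Km concentrations of substrates (10 uM D-luciferin, 10 uM ATP) in Tris acetate pH 7.5 buffer; luminescence output.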
NPC1 promoter act: activators of NPC1 promoter; Huh7 NPC1 promoter luciferase reporter, 24 h; Potency, µM (doses to about 9.22 µM), inactives show at the highest dose activation, actives largely listed as activators; 320,000 tested, 2.4% active; AID 485313; note: % of control where 0% means no effect; nearly all actives have a fitted effect of over 60% in size
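Quantitative HTS used a cell-based reporter: Huh7 cells stably bearing the NPC1 promoter upstream of luciferase were treated with compounds for 24 h, and promoter activation was read as luminescence.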
ELG1 genotox: genotoxicity induction in ELG1-luciferase HEK293T cells. Potency, µM (doses to about 46 µM), without a hit: top-dose activity change, positive = activation, actives largely listed as activators. 330,000 tested, 1.3% active. HEK293T ELG1-luciferase reporter, luminescence, 16 h; note: % of control where 0% means no effect; nearly all actives have a fitted effect of over 60% in size
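Quantitative HTS format in 1536-well plates. HEK293T ELG1-luciferase reporter cells receive test compound and are incubated 16 hr at 37 °C, 5% CO2; ONE-Glo added, 30 min room temperature, then luminescence read.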
SMN2 splice enh: SMN2 splice variant enhancement; 210,000 tested, 2.8% active; Potency, µM (highest dose often 46.1 µM), without a hit: top-dose activity change, positive = activation, actives largely listed as activators; HEK293 SMN2-luciferase splicing reporter, luminescence, 30-36 h; note: % of control where 0% means no effect; nearly all actives have a fitted effect of over 55% in size
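qHTS luciferase splicing reporter: luminescence rises when SMN2 exon 7 is included in transfected HEK293 cells. Compound exposure lasted 30-36 h at 37C, with 4.5 mM final sodium butyrate as control, followed by a ONE-Glo read.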
Active calls of the source: *; ? = inconclusive; . = no result given; [ ] = another dose, or the depositor's remark. Calls come from the whole dose curve; as a rule, active = well fitted curve in the direction sought with a large enough effect; inconclusive = small, poorly fitted or top-dose-only effect, or another doubt; inactive = no such curve, though single readings can be large; an effect the other way counts as inactive or inconclusive. Potency is the fitted concentration of half-maximal effect.

SMILES | Rab9 prom act | FLuc counter | NPC1 promoter act | ELG1 genotox | SMN2 splice enh
COC(=O)C1(Cc2ccccc2)C=C2C(=C(C(C)C)C(=O)C2C)CN1 (stereo not drawn) | . | . | . | . | -34%
O=C(Nc1ccccc1)c1ccc2ccccc2n1 | ? | 4.8µM* | 20% | ? | ?
CN(C)C(=O)COc1ncnc2sc(-c3ccccc3)cc12 | 27% | ? | 21% | ? | .
COc1ccc(-c2nnc(SCC(=O)c3cc(C)n(Cc4cccs4)c3C)o2)cc1 | 3% | ? | -1% | 5% | -13%
Cc1ccc(/C(C#N)=C\c2ccc(N3CCOCC3)o2)cc1 | 3.2µM* | 24µM* | 4µM* | 18µM* | 13µM*
O=C(Nc1ccccc1Cl)C1CCN(c2nc3ccccc3nc2C(F)(F)F)CC1 | . | -9% | . | . | .
CCOC(=O)c1cc(C(=O)Nc2sc3c(c2C#N)CCCC3)nn1C | ? | 4.8µM* | 2% | 7% | .
CCOC(=O)c1ccc(N/C=C2\CCCCC2=O)cc1 | 2.5µM* | 2.7µM* | 4µM* | 2.3µM* | ?
C[C@H]1Cc2c(COc3ccccc3)nc3c(c2CO1)CN(C(=O)C1CCCCC1)CC3 | . | . | . | . | -19%[9.22 µM]
CCN(C(=O)COC(=O)/C(C#N)=C/c1ccc(N(C)C)cc1)C1CCS(=O)(=O)C1 (stereo not drawn) | . | . | . | 13% | .
O=C(Nc1ccc2c(c1)N(S(=O)(=O)c1cccs1)CCC2)c1c(F)cccc1F | -5% | 1% | -1% | 4% | .
COc1ccccc1C1CC(c2cccs2)=Nc2ccccc2S1 (stereo not drawn) | 2% | ? | 1% | ? | -7%
CCOC(=O)Cn1cc(C(=O)c2cccs2)c2ccccc21 | -5% | ? | 2% | -2% | 0.14µM*
O=C(COc1ccc(Cl)cc1Cl)OCC(=O)N1CCCc2ccccc21 | -1% | -1% | -3% | 4% | 13%
CCOc1ccc2nc(/N=C/c3c(C)[nH]n(-c4ccc(C)cc4)c3=O)sc2c1 | ? | 4.8µM* | ? | 16% | 14µM*
COc1ccccc1CNC(=O)CCCc1nnc2n(CC(C)C)c(=O)c3sccc3n12 | . | -3% | . | . | .
O=C(Nn1nnnc1Nc1ccccc1)C12CC3CC(CC(C3)C1)C2 | -4% | -2% | -1% | -4% | 22µM*
Nc1nnc(SCC(=O)Nc2ccc(Cl)cc2)s1 | . | -1% | . | . | .
O=C(Nc1ccccn1)c1csc2c1CCCC2 | 1.8µM* | 6.7µM* | ? | 7.3µM* | 13µM*
CCC(C)N(C(=O)COC(=O)CNC(=O)c1sc2ccccc2c1Cl)C1CCS(=O)(=O)C1 (stereo not drawn) | -2% | 21µM* | 6% | 11% | .
N/C(=N\OC(=O)/C=C/c1ccccc1)c1ccncc1 | 1.8µM* | 6µM* | 3.2µM* | ? | 3%
Cc1ccc(C(=O)Nc2cc(C)c(OCC(=O)N3CCOCC3)c(C)c2)cc1 | 2.8µM* | 0.67µM* | ? | ? | 11µM*
C/C(=N\Nc1nc(C)cc(-c2ccccc2)n1)c1cccc(N)c1 | 0% | 3.4µM* | 25% | -4% | .
N#Cc1ccc(NC(=O)CCc2nc3ccccc3s2)cc1 | -3% | -11% | 0% | -3% | 9%
CC(=O)Nc1ccc2c(c1)CCC2=O | -1% | -1% | 0% | 0% | 13%
SMILES | Rab9 prom act | FLuc counter | NPC1 promoter act | ELG1 genotox | SMN2 splice enh
O=C(O)CCC(=O)Nc1ccc(N=Nc2ccccc2)cc1 | 16% | 11µM* | 12% | 10% | 10%
Cc1ccc(-c2nc(C=Nc3ccccc3)c(O)o2)cc1 | ? | 9.5µM* | 18% | ? | .
CCN1CCN(C(=O)Cn2ncc3c4ccccc4n(Cc4c(C)cc(C)cc4C)c3c2=O)CC1 | . | -8% | . | . | 2%
COc1cccc(CNC(=O)c2ccc(Cn3c(SCc4ccccc4)nc4cccnc43)cc2)c1 | . | 5.4µM* | . | . | .
COc1cccc2cc(-c3nnc(Nc4ccccc4C)s3)c(=O)oc12 | . | 0.34µM* | . | . | .
CCn1c2c(c(=O)n3ncc(C(=O)Nc4ccc(C(=O)OC)cc4)c13)CN(Cc1ccc(OC)cc1)CC2 | . | -18% | . | . | .
COc1ccc(C(=O)NC(=S)NC(C)(C)C)cc1Br | ? | 11µM* | 29% | 9% | 17%
COc1cccc(-n2ccnc2SCC(=O)Nc2c(C)cc(C)cc2C)c1 | . | -10% | . | . | .
Cc1cc(C)nc(SCc2nc3ncccn3c2Br)n1 | 5% | 0% | 5% | 3% | -16%
O=C(CNC(=O)c1ccccc1F)OCc1nc2ccccc2s1 | 4% | 17µM* | -2% | 14% | 15%
CCN(CC)CCNC(=O)C1CCN(c2nn3cc(-c4ccc(F)cc4)nc3s2)CC1 | . | 21µM* | . | . | .
COc1ccc2nc(C)cc(C(=O)O)c2c1 | -6% | -2% | 3% | 2% | -6%
CCc1ccc(-c2nc3ccc(Br)cc3c(C(=O)O)c2C)s1 | 1% | 21µM* | -2% | -4% | ?
Cc1c(/C=N/NC(=O)c2sc3ccccc3c2Cl)cnn1C | 0% | ? | 3% | -1% | 4%
C/C(=N\Nc1ccccn1)c1ccc(C#N)cc1 | 4% | ? | 1% | 1% | -5%
CCc1ccccc1N(CC)C(=O)Cn1nc(Cc2ccncc2)c2ccccc2c1=O | . | -7% | . | . | 2%
O=C(NCCN1CCOCC1)c1noc2c1CCc1ccccc1-2 | 2µM* | ? | ? | 16µM* | 10µM*

Bioassay records deposited in PubChem BioAssay by National Center for Advancing Translational Sciences (NCATS).
